In PubChem BioAssay (EPA / NIEHS):
Calls of active or inactive are those of the source. Rule for the calls: active = hit-call score of the fitted dose curve at least 0.9, where 1 is the maximum; inactive = score below 0.9.

system: TTR (gene 7276); experiment: CCTE_GLTED_hTTR_0.125uM: CCTE's human Transthyretin (hTTR) Inhibition Assay, with 0.125uM TTR, Great Lakes Toxicology and Ecology Division (GLTED) Lab (AID 2284431)
Experimental: CCTE_GLTED_hTTR is a cell-free, single-readout assay designed to test the chemicals' ability to displace T4 from the human transthyretin (TTR) protein. TTR (at 0.125uM or 0.5uM) is incubated in presence of test chemical for 2 hours during which disrupting chemicals displace ANSA from the TTR protein. Results read fluorescence at 380 excitation and 475 emission.CCTE_GLTED_hTTR_0.125uM is the assay component measured from the CCTE_GLTED_hTTR assay. It is designed to make measurements of fluorescent polarization, using a form of binding reporter, as detected with Fluorescence signals by Fluorescence technology.Data from the assay component CCTE_GLTED_hTTR_0.125uM was analyzed at the assay endpoint CCTE_GLTED_hTTR_0.125uM in the positive analysis fitting direction relative to DMSO as the negative control and baseline of activity. Using a type of binding reporter, loss-of-signal activity can be used to understand a chemical's ability to displace T4 from transthyretin. To generalize the intended target to other relatable targets, this assay endpoint is annotated to the 'transporter' intended target family, where the subfamily is 'hormone carrier protein'.
Human transthyretin (TTR) assay, developed at Great Lakes Toxicology and Ecology Division (GLTED) within the EPA's Center for Computational Toxicology and Exposure (CCTE), is designed to test the chemicals' ability to displace T4 from the TTR protein. TTR (0.125uM) is incubated in presence of test chemical for 2 hours during which disrupting chemicals displace ANSA from the TTR protein. Results read fluorescence at 380 excitation and 475 emission.

| Structure (SMILES) | AC50 |
| --- | --- |
| Oc1ccccc1-c1ccccc1 | 14.2 µM (active) |
| CCON=C(CC)C1=C(O)CC(c2c(C)cc(C)cc2C)CC1=O (stereo not given) | 9.92 µM (active) |
| CCCN(CCC)c1c([N+](=O)[O-])cc(S(N)(=O)=O)cc1[N+](=O)[O-] | 9.88 µM (active) |
| COC(=O)C(C)Oc1ccc(Oc2ccc(Cl)cc2Cl)cc1 (stereo not given) | 1.12 µM (active) |
| COP(=S)(OC)Oc1nc(Cl)c(Cl)cc1Cl | 0.274 µM (active) |
| Cc1cc(Cl)ccc1OCC(=O)O | 22.1 µM (active) |
| C=CC1(C)OC(=O)N(c2cc(Cl)cc(Cl)c2)C1=O (stereo not given) | 1.68 µM (active) |
| Fc1ccc(Oc2ccnc3cc(Cl)cc(Cl)c23)cc1 | 2.74 µM (active) |
| Cc1ccc(-c2c(Cl)nc(C#N)n2S(=O)(=O)N(C)C)cc1 | 0.0946 µM (active) |
| O=C(O)COc1nc(Cl)c(Cl)cc1Cl | 6.69 µM (active) |
